Reference: PubChem BioAssay
Activity calls are given as the source filed them. Rule as the data show it: active = nuclear beta-catenin stimulation mostly above about 4.2% (no sharp cut-off); inactive = mostly below about 10%.

Experiment: stimulators of nuclear beta-catenin in C2C12, primary screen, imaging, WNT3A-conditioned medium, mouse C2C12, NPC library (AID 1117326); also: reference of the scale not given here
Conditions: at 10 µM, stronger effect = higher value
In the case of O=C1NCCN1CCN1CCC(c2cn(-c3ccc(F)cc3)c3ccc(Cl)cc23)CC1, the nuclear beta-catenin stimulation is reported as 5.7% (inactive). With CC(CN(C)C)C(C)(O)Cc1ccc(Cl)cc1 (stereo not drawn) the nuclear beta-catenin stimulation was -2% (inactive). For O=c1[nH]c(=O)n([C@H]2CCCO2)cc1F, the nuclear beta-catenin stimulation was 0.6% (inactive). In the case of O=C(CCCl)NCCc1ccccc1, the nuclear beta-catenin stimulation is reported as -0.5% (inactive). For COc1cc(O)c(C(=O)c2ccccc2)cc1S(=O)(=O)O, the nuclear beta-catenin stimulation was -0.8% (inactive). With CCNC(=O)/C=C/c1cccc(Br)c1 the nuclear beta-catenin stimulation was 0.9% (inactive). With Nc1c[n+](N2CCOCC2)no1 the nuclear beta-catenin stimulation was 0.4% (inactive). In the case of O=C(OCCOCCO)c1ccccc1Nc1cccc(C(F)(F)F)c1, the nuclear beta-catenin stimulation is reported as -1.7% (inactive). With CCOC(=O)[C@@](C)(N)Cc1ccc(O)c(O)c1 the nuclear beta-catenin stimulation was 0.6% (inactive). For CCCCC(O)c1ccccc1 (stereo not drawn), the nuclear beta-catenin stimulation was -0.9% (inactive). With Cn1c(=O)c2c(ncn2CC(=O)O)n(C)c1=O the nuclear beta-catenin stimulation was -0.1% (inactive). For O=P(O)(O)C(Cl)(Cl)P(=O)(O)O, the nuclear beta-catenin stimulation was 1% (inactive). With CO/N=C(\C(=O)N[C@@H]1C(=O)N2C(C(=O)O)=C(CSc3nc(=O)c(O)nn3C)CS[C@H]12)c1csc(N)n1 the nuclear beta-catenin stimulation was -1.8% (inactive). In the case of NC(=O)C(c1ccccc1)(c1ccccc1)[C@@H]1CCN(CCc2ccc3c(c2)CCO3)C1, the nuclear beta-catenin stimulation is reported as 0.1% (inactive). For NCCNCCNCCNCCN, the nuclear beta-catenin stimulation was -1.7% (inactive). With C#C[C@]1(O)CC[C@H]2[C@@H]3CCc4cc(OC5CCCC5)ccc4[C@H]3CC[C@@]21C the nuclear beta-catenin stimulation was 54.3% (active). With O=C(NCCCN1CCOCC1)c1ccc(Cl)cc1 the nuclear beta-catenin stimulation was 0.6% (inactive). In the case of CC[C@H](C)[C@H](N)C(=O)O, the nuclear beta-catenin stimulation is reported as 2.1% (inactive). In the case of Cc1nc2ccccc2n1Cc1ccc(Cl)cc1, the nuclear beta-catenin stimulation is reported as 1.3% (inactive). With C[N+](C)(C)CC(O)CC(=O)[O-] (stereo not drawn) the nuclear beta-catenin stimulation was 6.3% (inactive). With CN1CC[C@H](c2c(O)cc(O)c3c(=O)cc(-c4ccccc4Cl)oc23)[C@H](O)C1 the nuclear beta-catenin stimulation was 72.1% (active). In the case of COc1ccc(-n2nc(CCC(=O)N(C)O)cc2-c2ccc(Cl)cc2)cc1, the nuclear beta-catenin stimulation is reported as 0.6% (inactive). In the case of O=C(O)CCCCC(=O)O, the nuclear beta-catenin stimulation is reported as 0.3% (inactive). For Cc1cccn2c(=O)c(-c3nnn[nH]3)cnc12, the nuclear beta-catenin stimulation was 3% (inactive). With Cc1cc(CC(C)CC(C)(C)C)n(O)c(=O)c1 (stereo not drawn) the nuclear beta-catenin stimulation was 43.5% (active). With CCC1C(=O)OCC1Cc1cncn1C (stereo not drawn) the nuclear beta-catenin stimulation was 0.7% (inactive). For O=C1OC2(c3ccccc31)c1cc(I)c(O)c(I)c1Oc1c2cc(I)c(O)c1I, the nuclear beta-catenin stimulation was 1.2% (inactive). With N[C@@H](Cc1ccc(O)cc1)C(=O)O the nuclear beta-catenin stimulation was -2% (inactive). For CCOCCn1c(N2CCCN(C)CC2)nc2ccccc21, the nuclear beta-catenin stimulation was -1.8% (inactive). For O=C1NCN(c2ccccc2)C12CCN(CCCC(c1ccc(F)cc1)c1ccc(F)cc1)CC2, the nuclear beta-catenin stimulation was 31.6% (inactive). For CCN(CC)C(=O)Nc1ccc(OCC(O)CNC(C)(C)C)c(C(C)=O)c1 (stereo not drawn), the nuclear beta-catenin stimulation was -1.9% (inactive). For Cc1ncc([N+](=O)[O-])n1C, the nuclear beta-catenin stimulation was 1.7% (inactive). For CN(C)CCOC1=Cc2ccccc2Sc2ccc(Cl)cc21, the nuclear beta-catenin stimulation was 31.6% (inactive). With C[C@]1(Cn2ccnn2)[C@H](C(=O)O)N2C(=O)C[C@H]2S1(=O)=O the nuclear beta-catenin stimulation was -1.1% (inactive). With CCOc1ccccc1C(N)=O the nuclear beta-catenin stimulation was 0.9% (inactive). In the case of N#Cc1cc(NC(=O)C(=O)O)c(Cl)c(NC(=O)C(=O)O)c1, the nuclear beta-catenin stimulation is reported as 3.5% (inactive). With Clc1cc(Cl)c(OCC#CI)cc1Cl the nuclear beta-catenin stimulation was 62.3% (active). For CCCCC(CC)COC(=O)c1ccccc1O (stereo not drawn), the nuclear beta-catenin stimulation was -0.1% (inactive). For CCOc1ccccc1OCC1CNCCO1 (stereo not drawn), the nuclear beta-catenin stimulation was 0.4% (inactive).

Same assay, conditions: stimulation, at 2 µM, stronger effect = higher value
Compound O=C1NCCN1CCN1CCC(c2cn(-c3ccc(F)cc3)c3ccc(Cl)cc23)CC1 has a nuclear beta-catenin stimulation of 0.1%. With CC(CN(C)C)C(C)(O)Cc1ccc(Cl)cc1 (stereo not drawn) the nuclear beta-catenin stimulation was -0.8%. O=c1[nH]c(=O)n([C@H]2CCCO2)cc1F gave a nuclear beta-catenin stimulation of 0.4%. For O=C(CCCl)NCCc1ccccc1, the nuclear beta-catenin stimulation was 0.2%. COc1cc(O)c(C(=O)c2ccccc2)cc1S(=O)(=O)O gave a nuclear beta-catenin stimulation of 0.1%. For CCNC(=O)/C=C/c1cccc(Br)c1, the nuclear beta-catenin stimulation was 0.6%. Compound Nc1c[n+](N2CCOCC2)no1 has a nuclear beta-catenin stimulation of -0.3%. In the case of O=C(OCCOCCO)c1ccccc1Nc1cccc(C(F)(F)F)c1, the nuclear beta-catenin stimulation is reported as -0.5%. CCOC(=O)[C@@](C)(N)Cc1ccc(O)c(O)c1 gave a nuclear beta-catenin stimulation of -0.5%. CCCCC(O)c1ccccc1 (stereo not drawn) showed a nuclear beta-catenin stimulation of -0.8%. Compound Cn1c(=O)c2c(ncn2CC(=O)O)n(C)c1=O has a nuclear beta-catenin stimulation of -1%. O=P(O)(O)C(Cl)(Cl)P(=O)(O)O gave a nuclear beta-catenin stimulation of 0.9%. CO/N=C(\C(=O)N[C@@H]1C(=O)N2C(C(=O)O)=C(CSc3nc(=O)c(O)nn3C)CS[C@H]12)c1csc(N)n1 gave a nuclear beta-catenin stimulation of -0.3%. For NC(=O)C(c1ccccc1)(c1ccccc1)[C@@H]1CCN(CCc2ccc3c(c2)CCO3)C1, the nuclear beta-catenin stimulation was 1.7%. Work on NCCNCCNCCNCCN yielded a nuclear beta-catenin stimulation of -1.3%. C#C[C@]1(O)CC[C@H]2[C@@H]3CCc4cc(OC5CCCC5)ccc4[C@H]3CC[C@@]21C gave a nuclear beta-catenin stimulation of 0.5%. Compound O=C(NCCCN1CCOCC1)c1ccc(Cl)cc1 has a nuclear beta-catenin stimulation of 1%. For CC[C@H](C)[C@H](N)C(=O)O, the nuclear beta-catenin stimulation was 4.3%. For Cc1nc2ccccc2n1Cc1ccc(Cl)cc1, the nuclear beta-catenin stimulation was 1.1%. With C[N+](C)(C)CC(O)CC(=O)[O-] (stereo not drawn) the nuclear beta-catenin stimulation was 2.6%. Work on CN1CC[C@H](c2c(O)cc(O)c3c(=O)cc(-c4ccccc4Cl)oc23)[C@H](O)C1 yielded a nuclear beta-catenin stimulation of 76.1%. COc1ccc(-n2nc(CCC(=O)N(C)O)cc2-c2ccc(Cl)cc2)cc1 showed a nuclear beta-catenin stimulation of 0.2%. O=C(O)CCCCC(=O)O gave a nuclear beta-catenin stimulation of -0.9%. Compound Cc1cccn2c(=O)c(-c3nnn[nH]3)cnc12 has a nuclear beta-catenin stimulation of 1.7%. Work on Cc1cc(CC(C)CC(C)(C)C)n(O)c(=O)c1 (stereo not drawn) yielded a nuclear beta-catenin stimulation of 50.6%. Work on CCC1C(=O)OCC1Cc1cncn1C (stereo not drawn) yielded a nuclear beta-catenin stimulation of 20%. Work on O=C1OC2(c3ccccc31)c1cc(I)c(O)c(I)c1Oc1c2cc(I)c(O)c1I yielded a nuclear beta-catenin stimulation of 1.9%. Work on N[C@@H](Cc1ccc(O)cc1)C(=O)O yielded a nuclear beta-catenin stimulation of -0.2%. In the case of CCOCCn1c(N2CCCN(C)CC2)nc2ccccc21, the nuclear beta-catenin stimulation is reported as 1%. For O=C1NCN(c2ccccc2)C12CCN(CCCC(c1ccc(F)cc1)c1ccc(F)cc1)CC2, the nuclear beta-catenin stimulation was 2.1%. Work on CCN(CC)C(=O)Nc1ccc(OCC(O)CNC(C)(C)C)c(C(C)=O)c1 (stereo not drawn) yielded a nuclear beta-catenin stimulation of -0.3%. Work on Cc1ncc([N+](=O)[O-])n1C yielded a nuclear beta-catenin stimulation of 22.2%. With CN(C)CCOC1=Cc2ccccc2Sc2ccc(Cl)cc21 the nuclear beta-catenin stimulation was -1%. C[C@]1(Cn2ccnn2)[C@H](C(=O)O)N2C(=O)C[C@H]2S1(=O)=O showed a nuclear beta-catenin stimulation of 0.1%. CCOc1ccccc1C(N)=O showed a nuclear beta-catenin stimulation of 1.6%. With N#Cc1cc(NC(=O)C(=O)O)c(Cl)c(NC(=O)C(=O)O)c1 the nuclear beta-catenin stimulation was 1.2%. Work on Clc1cc(Cl)c(OCC#CI)cc1Cl yielded a nuclear beta-catenin stimulation of 21.7%. With CCCCC(CC)COC(=O)c1ccccc1O (stereo not drawn) the nuclear beta-catenin stimulation was -0.3%. With CCOc1ccccc1OCC1CNCCO1 (stereo not drawn) the nuclear beta-catenin stimulation was -0.3%.
